# Measurements from the supplement of paper PMC8728848.
# Only a selection was taken, and the strongest signals are over-represented in it overall.
# B1: Als1 (Candida albicans), P46590 (protein)
# chain: KTITGVFDSFNSLTWSNAANYAFKGPGYPTWNAVLGWSLDGTSANPGDTFTLNMPCVFKYTTSQTSVDLTADGVKYATCQFYSGEEFTTFSTLTCTVNDALKSSIKAFGTVTLPIAFNVGGTGSSTDLEDSKCFTAGTNTVTFNDGDKDISIDVEFEKSTVDPSGYLYASRVMPSLNKVTTLFVAPQCENGYTSGTMGFSSSNGDVAIDCSNIHIGITKGLNDWNYPVSSESFSYTKTCTSNGIQIKYQNVPAGYRPFIDAYISATDVNQYTLAYTNDYTCAGSRLQSKPFTLRWTGYKNSDAGSNGIVIVATTRTVTDSTTAVTTLPFNPSVDKTKTIEILQPIPTTTITTSYVGVTTSYLTKTAPIGETATVIVDVPYHTTTTVTSEWTGTITTTTTRTNPTDSIDTVVVQVP
# What was measured:
# Assay in all cases: glycan array binding signal (z-score within array); higher = stronger binding
# Settings in all cases: glycan notation: IUPAC condensed, linker removed
# Gal3S6S(b1-4)GlcNAc6S = target: Gal3S6S(b1-4)GlcNAc6S
# Method in brief: (§1)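 The Consortium for Functional Glycomics database supplied 3228 glycan arrays, of which those lacking an available protein sequence were dropped. The binding signal, a within-array Z-score, was averaged across arrays of the same protein sequence and across linkers. Negative scores can be read as non-binding.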
# Gal4S(b1-4)GlcNAc = target: Gal4S(b1-4)GlcNAc
# Method in brief: as §1
# [1] = target: GlcA3S(b1-3)Gal(b1-4)GlcNAc(b1-2)Man
# Method in brief: as §1
# GlcNAc(b1-3)Gal = target: GlcNAc(b1-3)Gal
# Method in brief: as §1
# [2] = target: GlcNAc(b1-3)Gal(b1-4)GlcNAc(b1-2)Man(a1-3)[GlcNAc(b1-3)Gal(b1-4)GlcNAc(b1-2)Man(a1-6)]Man(b1-4)GlcNAc(b1-4)[Fuc(a1-6)]GlcNAc
# Method in brief: as §1
# [3] = target: GlcNAc(b1-3)Gal(b1-4)GlcNAc(b1-2)[GlcNAc(b1-3)Gal(b1-4)GlcNAc(b1-6)]Man(a1-6)[GlcNAc(b1-3)Gal(b1-4)GlcNAc(b1-2)Man(a1-3)]Man(b1-4)GlcNAc(b1-4)GlcNAc
# Method in brief: as §1
# GlcNAc(b1-3)Man = target: GlcNAc(b1-3)Man
# Method in brief: as §1
# [4] = target: GlcNAc(b1-3)[GlcNAc(b1-6)]Gal(b1-4)GlcNAc
# Method in brief: as §1
# [5] = target: Man(a1-2)Man(a1-2)Man(a1-6)[Man(a1-3)]Man
# Method in brief: as §1
# [6] = target: Man(a1-3)[Man(a1-6)]Man(a1-6)[Man(a1-3)]Man
# Method in brief: as §1
# [7] = target: Neu5Ac(a2-3)Gal(b1-3)GlcNAc(b1-3)Gal(b1-4)GlcNAc
# Method in brief: as §1
# [8] = target: Neu5Ac(a2-3)Gal(b1-3)GlcNAc(b1-4)Gal(b1-4)Glc
# Method in brief: as §1
# [9] = target: Neu5Ac(a2-3)Gal(b1-3)[Fuc(a1-4)]GlcNAc(b1-3)Gal(b1-4)[Fuc(a1-3)]GlcNAc
# Method in brief: as §1
# [10] = target: Neu5Ac(a2-3)Gal(b1-4)GlcNAc(b1-3)Gal
# Method in brief: as §1
# [11] = target: Neu5Ac(a2-3)Gal(b1-4)GlcNAc(b1-3)Gal(b1-4)GlcNAc(b1-3)Gal(b1-4)GlcNAc(b1-2)Man(a1-3)[Neu5Ac(a2-3)Gal(b1-4)GlcNAc(b1-3)Gal(b1-4)GlcNAc(b1-3)Gal(b1-4)GlcNAc(b1-2)Man(a1-6)]GalNAc
# Method in brief: as §1
# [12] = target: Neu5Ac(a2-3)Gal(b1-4)[Fuc(a1-3)]GlcNAc(b1-6)[Neu5Ac(a2-3)Gal(b1-3)]GalNAc
# Method in brief: as §1
# [13] = target: Neu5Ac(a2-3)[GalNAc(b1-4)]Gal(b1-4)Glc
# Method in brief: as §1
# [14] = target: Neu5Ac(a2-6)Gal(b1-4)GlcNAc(b1-3)Gal(b1-4)GlcNAc(b1-6)[Gal(b1-3)]GalNAc
# Method in brief: as §1
# Neu5Ac(a2-8)Neu5Ac = target: Neu5Ac(a2-8)Neu5Ac
# Method in brief: as §1
# [15] = target: Neu5Ac(a2-8)Neu5Ac(a2-3)Gal(b1-3)GalNAc(b1-4)[Neu5Ac(a2-3)]Gal(b1-4)Glc
# Method in brief: as §1
# [16] = target: Neu5Ac(a2-8)Neu5Ac(a2-8)Neu5Ac(a2-3)Gal(b1-4)Glc
# Method in brief: as §1
# [17] = target: Neu5Ac(a2-8)Neu5Gc(a2-3)Gal(b1-4)GlcNAc
# Method in brief: as §1
# [18] = target: Neu5Gc(a2-8)Neu5Ac(a2-3)Gal(b1-4)GlcNAc
# Method in brief: as §1
binder,measurement,setting,value
B1,glycan array binding signal (z-score),Gal3S6S(b1-4)GlcNAc6S,3.22
same,glycan array binding signal (z-score),Gal4S(b1-4)GlcNAc,0.401
same,glycan array binding signal (z-score),[1],-0.192
same,glycan array binding signal (z-score),GlcNAc(b1-3)Gal,4.47
same,glycan array binding signal (z-score),[2],-0.201
same,glycan array binding signal (z-score),[3],4.37
same,glycan array binding signal (z-score),GlcNAc(b1-3)Man,-0.282
same,glycan array binding signal (z-score),[4],-0.361
same,glycan array binding signal (z-score),[5],-0.553
same,glycan array binding signal (z-score),[6],1.09
same,glycan array binding signal (z-score),[7],-0.473
same,glycan array binding signal (z-score),[8],4.25
same,glycan array binding signal (z-score),[9],-0.015
same,glycan array binding signal (z-score),[10],-0.274
same,glycan array binding signal (z-score),[11],3.84
same,glycan array binding signal (z-score),[12],2.16
same,glycan array binding signal (z-score),[13],-0.291
same,glycan array binding signal (z-score),[14],-0.05
same,glycan array binding signal (z-score),Neu5Ac(a2-8)Neu5Ac,-0.045
same,glycan array binding signal (z-score),[15],-0.627
same,glycan array binding signal (z-score),[16],-0.083
same,glycan array binding signal (z-score),[17],-0.049
same,glycan array binding signal (z-score),[18],4.63
